Reference: PubChem BioAssay AID1159580 (chemical genetic matrix, 2015)
Several values for one entry are separate records, joined by “and”; a condition that tells them apart may be missing. Equal values may be shown once. Screen size: about 5,500 compounds; about 2,000 (36%) were called active. Roughly 18% stayed inconclusive and do not appear here. No stated cut-off is given here; in the data, active means normalized growth mostly below about 0.91 (no sharp cut-off); inconclusive means no clear call, values can overlap the other calls; inactive means mostly above about 0.92. The list shows a part of the results.

Test: chemical genetic growth profiling, strain panel (AID 1159580);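 further: tested at 20 µM; growth read once vehicle control cultures reached saturation at 30 °C; 1 = growth at the plate median or of vehicle wells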
Conditions: S. cerevisiae deletion strains, growth OD

Measured: normalized growth

COc1cc(C(=O)N2CCOCC2)cc(OC)c1OC
active: locus YCL029C, strain bik1, stronger effect = lower value 0.726 | locus YDL192W, strain arf1, stronger effect = lower value 0.101 | locus YDR101C, strain arx1, stronger effect = lower value 0.494 | locus YDR318W, strain mcm21, stronger effect = lower value 0.0684 | locus YDR388W, stronger effect = lower value 0.0657 | locus YDR502C, strain sam2, stronger effect = lower value 0.111 | locus YER110C, stronger effect = lower value 0.264 | locus YGL078C, strain dbp3, stronger effect = lower value 0.138 | locus YGL086W, strain mad1, stronger effect = lower value 0.0586 | locus YGR135W, strain pre9, stronger effect = lower value 0.0725 | locus YGR252W, strain gcn5, stronger effect = lower value 0.211 | locus YHR079C, strain IRE1 (second series), stronger effect = lower value 0.578 | locus YHR094C, strain hxt1, stronger effect = lower value 0.127 | locus YHR200W, strain rpn10, stronger effect = lower value 0.122 | locus YIL125W, strain kgd1, stronger effect = lower value 0.198 | locus YIR030C, strain dcg1, stronger effect = lower value 0.292 | locus YJL168C, strain set2, stronger effect = lower value 0.202
inactive: locus YAL013W, strain DEP1, stronger effect = lower value 1.01 | locus YAL021C, strain ccr4, stronger effect = lower value 1.01 | locus YAL026C, strain drs2, stronger effect = lower value 0.974 | locus YAL030W, strain snc1, stronger effect = lower value 0.984 | locus YBL061C, strain skt5, stronger effect = lower value 0.967 | locus YBR009C, strain hhf1, stronger effect = lower value 1.01 | locus YBR021W, strain FUR4, stronger effect = lower value 0.997 | locus YBR023C, strain chs3, stronger effect = lower value 0.971 | locus YBR171W, strain sec66, stronger effect = lower value 0.972 | locus YBR229C, strain ROT2, stronger effect = lower value 1.01 | locus YBR231C, strain swc5, stronger effect = lower value 0.983 | locus YBR279W, strain paf1, stronger effect = lower value 0.983 | locus YCL011C, strain gbp2, stronger effect = lower value 0.993 | locus YCL016C, strain dcc1, stronger effect = lower value 1 | locus YCL061C, strain MRC1, stronger effect = lower value 0.978 | locus YCL069W, strain vba3, stronger effect = lower value 0.972 | locus YCR088W, strain abp1, stronger effect = lower value 0.978 | locus YDL005C, strain med2, stronger effect = lower value 0.969 | locus YDL035C, strain GPR1, stronger effect = lower value 1.02 | locus YDL040C, strain nat1, stronger effect = lower value 0.974 | locus YDL074C, strain BRE1, stronger effect = lower value 1.01 | locus YDL101C, strain DUN1, stronger effect = lower value 1.02 | locus YDL134C, strain PPH21, stronger effect = lower value 1.01 | locus YDL185W, strain tfp1, stronger effect = lower value 1.01 | locus YDR001C, strain nth1, stronger effect = lower value 0.98 | locus YDR069C, strain doa4, stronger effect = lower value 0.992 | locus YDR137W, strain rgp1, stronger effect = lower value 0.989 | locus YDR150W, strain NUM1, stronger effect = lower value 1.02 | locus YDR159W, strain sac3, stronger effect = lower value 0.961 | locus YDR162C, strain NBP2, stronger effect = lower value 1 | locus YDR195W, strain ref2 0.937 | locus YDR297W, strain sur2, stronger effect = lower value 0.999 | locus YDR334W, strain swr1, stronger effect = lower value 0.966 | locus YDR335W, strain msn5, stronger effect = lower value 0.979 | locus YDR392W, strain spt3, stronger effect = lower value 1.02 | locus YEL003W, strain gim4, stronger effect = lower value 0.985 | locus YEL037C, strain rad23, stronger effect = lower value 0.988 | locus YEL061C, strain CIN8 (second series), stronger effect = lower value 0.964 | locus YEL061C, strain CIN8, stronger effect = lower value 1 | locus YER015W, strain faa2, stronger effect = lower value 0.989 | locus YER016W, strain bim1, stronger effect = lower value 0.987 | locus YER111C, strain swi4, stronger effect = lower value 0.945 | locus YER155C, strain BEM2 (second series), stronger effect = lower value 0.994 | locus YER155C, strain BEM2, stronger effect = lower value 1.01 | locus YER167W, strain BCK2, stronger effect = lower value 1.02 | locus YFR010W, strain ubp6, stronger effect = lower value 0.962 | locus YGL167C, strain pmr1, stronger effect = lower value 0.971 | locus YGL173C, strain kem1, stronger effect = lower value 0.985 | locus YGL227W, strain vid30, stronger effect = lower value 0.978 | locus YGL240W, strain doc1, stronger effect = lower value 0.991 | locus YGL248W, strain PDE1, stronger effect = lower value 1.01 | locus YGL253W, strain hxk2, stronger effect = lower value 0.97 | locus YGR078C, strain PAC10, stronger effect = lower value 1 | locus YGR229C, strain SMI1, stronger effect = lower value 1.01 | locus YHR013C, strain ard1, stronger effect = lower value 0.997 | locus YHR027C, strain rpn1, stronger effect = lower value 0.995 | locus YHR030C, strain SLT2, stronger effect = lower value 1.01 | locus YHR079C, strain IRE1, stronger effect = lower value 1.04 | locus YHR129C, strain ARP1, stronger effect = lower value 0.998 | locus YHR142W, strain chs7, stronger effect = lower value 0.982 | locus YIL066C, strain RNR3, stronger effect = lower value 1.02 | locus YIL073C, strain SPO22, stronger effect = lower value 1.09 | locus YJL092W, strain hpr5, stronger effect = lower value 0.972 | locus YJL095W, strain BCK1 (second series), stronger effect = lower value 0.979 | locus YJL095W, strain BCK1, stronger effect = lower value 0.991 and 0.987 | locus YJL115W, strain asf1, stronger effect = lower value 0.987 | locus YJL129C, strain trk1, stronger effect = lower value 0.958 | locus YJL134W, strain LCB3, stronger effect = lower value 1.01 | locus YJL154C, strain vps35, stronger effect = lower value 0.974 | locus YJL164C, strain tpk1, stronger effect = lower value 0.999 | locus YJL166W, strain qcr8, stronger effect = lower value 1.02 | locus YJL187C, strain SWE1 (second series), stronger effect = lower value 1.01 | locus YJR043C, strain POL32, stronger effect = lower value 1.02 | locus YJR066W, strain TOR1, stronger effect = lower value 0.984
